The source of these data is PubChem BioAssay (Tox21).

Results filed as inconclusive are left out. Activity calls are given as the source filed them. The call rests on the fitted dose curve; in most records, active means well fitted inhibition curve with a large enough effect in the signal ratio in the repeat runs (not every such curve was filed as active); inconclusive means weak or mixed curves, or effect the other way; inactive means no such curve, though single readings can be large or run the other way; the % refers to the signal ratio.
On the % scale 0 is the no-effect control and ±100 the full control effect.

Chain of Peroxisome proliferator-activated receptor delta (Homo sapiens) (Q03181 whole entry, looked up): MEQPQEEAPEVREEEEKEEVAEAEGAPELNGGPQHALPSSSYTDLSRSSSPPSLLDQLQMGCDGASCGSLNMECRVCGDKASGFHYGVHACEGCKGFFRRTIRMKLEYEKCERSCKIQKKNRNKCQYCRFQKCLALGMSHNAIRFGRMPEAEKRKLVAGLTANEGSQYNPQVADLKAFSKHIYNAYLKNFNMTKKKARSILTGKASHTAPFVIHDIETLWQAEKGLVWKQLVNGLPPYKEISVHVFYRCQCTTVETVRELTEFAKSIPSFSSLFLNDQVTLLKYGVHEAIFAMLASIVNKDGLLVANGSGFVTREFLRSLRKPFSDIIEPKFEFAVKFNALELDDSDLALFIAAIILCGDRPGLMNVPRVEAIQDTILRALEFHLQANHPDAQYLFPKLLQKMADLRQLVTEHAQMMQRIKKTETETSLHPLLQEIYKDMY

The assay deals with Peroxisome proliferator-activated receptor delta (Homo sapiens) (UniProt Q03181). The experiment in a line: qHTS assay to identify small molecule antagonists of the peroxisome proliferator-activated receptor delta (PPARd) signaling pathway (AID 743215).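 Further: cells stimulated with agonist L165041 at 300 nM final during compound exposure.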 Particulars: HEK293H PPARd-UAS-bla, beta-lactamase FRET ratio, antagonist, 17 h; series mostly up to 62 µM; ratio activity, negative = inhibition: at the top concentration. The source says:
U.S. Tox21 Program National Center for Advancing Translational Sciences [NCATS] NIH Chemical Genomics Center [NCGC] U.S. Environmental Protection Agency [EPA] National Institutes of Environmental Health Sciences [NIEHS] National Toxicology Program [NTP] U.S. Food and Drug Administration [FDA] Tox21 Assay Overview: The peroxisome proliferator-activated receptors (PPARs) are lipid-activated transcription factors of the nuclear receptor superfamily with three distinct subtypes namely PPAR alpha, PPAR delta (PPARd) and PPAR gamma. All these subtypes heterodimerizes with Retinoid X receptor (RXR) and have different physiological functions. […] To identify the compounds that inhibit PPAR-delta signaling, GeneBLAzer PPAR delta UAS-bla HEK293H cell line (Invitrogen, Carlsbad, CA, USA) containing a beta-lactamase reporter gene under the control of an Upstream Activator Sequence (UAS) was used to screen the Tox21 compound library.
Tox21 Assay Protocol Summary: PPARd-bla cells were dispensed at 3000 cells/5uL/well in 1536-well black wall/clear bottom plates using a Multidrop Combi (Thermo Fisher Scientific, Waltham, MA) dispenser. After the assay plates were incubated at 37 C and 5% CO2 for 5 h, 23 nL of compounds dissolved in DMSO, positive controls or DMSO only was transferred to the assay plate by a Pintool station (Kalypsys, San Diego, CA), followed by addition of 1ul L165041 (300 nM, final concentration in the wells). The assay plates were incubated at 37 C for 17 h, and then 1 uL of LiveBLAzerTM B/G FRET substrate was added using a Bioraptr Flying Reagent Dispenser (FRD) workstation (Beckman Coulter, Indianapolis, IN, USA). The assay plates were incubated at room temperature for 2 h and fluorescence intensity was measured by an Envision plate reader (PerkinElmer, Shelton, CT).
For the molecule `CC/C(=N\OC/C=C/Cl)C1=C(O)CC(C2CCOCC2)CC1=O` (stereo not given), the “ratio activity, negative = inhibition” value is 17.2% (inactive). Regarding `Brc1ccc(Oc2ccccc2)cc1`, the Potency result was “inactive”. As for `COP(=S)(OC)Oc1cc(Cl)c(I)cc1Cl`, the “ratio activity, negative = inhibition” value was -18.4% (inactive).

`CCOC(=O)CBr`: the “ratio activity, negative = inhibition” value is -14.5% [at 80.4 µM] (inactive). On the same count and under the same terms, the result for `CN1C(=O)NC(=O)C(C)(C2=CCCCC2)C1=O` (stereo not given) reads -4.25% (inactive); that for `c1ccc(CN2CCNCC2)cc1`, 7.98% [at 226 µM] (inactive); that for `ClCc1ccccc1`, 3.62% (inactive).

`O=NN1CCNCC1`: the “ratio activity, negative = inhibition” value was -6.89% [at 80.4 µM] (inactive). Still for that read-out and setting: with `Clc1ccc(C2(Cn3cncn3)CC(Br)CO2)c(Cl)c1` (stereo not given) the figure was 2.45% (inactive). Same read-out and setting: the result for `O=[N+]([O-])c1ccc(F)c([N+](=O)[O-])c1` reads -4.3% [at 80.4 µM] (inactive). Regarding `Clc1cc(Cl)c(Cl)c(Cl)c1`, the “ratio activity, negative = inhibition” value was 17.5% (inactive).

Consider `Clc1cccc2ccccc12`, for which the “ratio activity, negative = inhibition” value was 10.9% (inactive). On to `O=C(O)c1ccccc1C(=O)Nc1cccc2ccccc12`, for which the “ratio activity, negative = inhibition” value is -2.44% (inactive). `O=[N+]([O-])c1ccccc1CCl`: the “ratio activity, negative = inhibition” value was 0.0319% [at 80.4 µM] (inactive).

Turning to `Cn1sc(Cl)cc1=O`, the “ratio activity, negative = inhibition” value is 1.24% (inactive). The same measure, in the same setting: the result for `ClCCCCBr` reads 0.975% [at 80.4 µM] (inactive); that for `Nc1ccc([N+](=O)[O-])cc1[N+](=O)[O-]`, -12% (inactive). Same read-out and setting: the result for `Cc1ccc(N)cc1C` reads 0.0956% [at 80.4 µM] (inactive); that for `c1ccc(C2CC2)c(OCC2=NCCN2)c1`, -0.466% (inactive). On the same count and under the same terms, the result for `C=CC(C)=O` reads -0.383% (inactive); that for `Nc1nc(N)nc(N)n1`, -0.376% [at 80.4 µM] (inactive); that for `Nc1nc(=S)[nH][nH]1`, -7.2% (inactive). Consider `c1ccoc1`, for which the “ratio activity, negative = inhibition” value is -8.22% (inactive). `C[C@]12CC[C@H]3[C@@H](CCC4=CC(=O)CC[C@@H]43)[C@@H]1CC[C@@H]2OC(=O)CCC1CCCCC1`: the “ratio activity, negative = inhibition” value is 20.5% (inactive). On the same count and under the same terms, with `CC(Cl)Cl` the figure was 2.22% (inactive); with `CO[C@@H]1[C@H](OC(=O)NC(=O)CCl)CC[C@]2(CO2)[C@H]1[C@@]1(C)O[C@@H]1CC=C(C)C`, -0.728% [at 28.9 µM] (inactive); with `ClC=C(Cl)Cl`, -0.456% [at 80.4 µM] (inactive). The same measure, in the same setting: with `COC(=O)C(Cl)C(=O)OC` the figure was 14.4% (inactive); with `COP(=S)(OC)Oc1ccc([N+](=O)[O-])cc1Cl`, -9.63% (inactive); with `COC(=O)C(C)N(C(=O)Cc1ccccc1)c1c(C)cccc1C` (stereo not given), -0.435% (inactive). Still for that read-out and setting: with `CCC(Br)(CC)C(=O)NC(N)=O` the figure was 4.23% (inactive); with `O=C1NCN(c2ccccc2)C12CCN(CCCOc1ccc(F)cc1)CC2`, -7.82% (inactive); with `CCOP(=O)(OCC)O/C(=C/Cl)c1ccc(Cl)cc1Cl`, 1.06% (inactive). `CCCN(CC1CC1)c1c([N+](=O)[O-])cc(C(F)(F)F)cc1[N+](=O)[O-]`: the “ratio activity, negative = inhibition” value was 3.15% (inactive). As to `N#CCC#N`, the “ratio activity, negative = inhibition” value was 3.24% (inactive). Still for that read-out and setting: the result for `CCCN(CCC)c1c([N+](=O)[O-])cc(S(C)(=O)=O)cc1[N+](=O)[O-]` reads -13.2% (inactive); that for `CC1CC(CC2CCC(N)C(C)C2)CCC1N` (stereo not given), -7.52% [at 80.4 µM] (inactive); that for `ClCc1cccc(Cl)c1`, 5.54% (inactive).

With `CC1(C)CCC(Cc2ccc(Cl)cc2)C1(O)Cn1cncn1` (stereo not given), the “ratio activity, negative = inhibition” value is -0.456% (inactive). On the same count and under the same terms, the result for `COC1=CC(=O)O[C@@H](CCc2ccccc2)C1` reads -7.77% [at 80.4 µM] (inactive).
